The structures appear in SMILES notation. Values joined by “and” are separate entries in the source; they are usually repeats but may differ in a detail not shown here. Equal entries are not always repeated. About 610 (9.5%) of roughly 6,400 compounds were called active. No stated cut-off is given here; in the data, active means activity change below about -70%; inconclusive means no clear call, values can overlap the other calls; inactive means above that. The entries come from a sample that favours actives as a whole.

This is an account of results in PubChem BioAssay AID1259421 (Broad Institute, 2018).

This test in a line: Toxoplasma gondii ME49Luc growth in HeLa cells, luciferase, no IFN-y, primary screen (AID 1259421). The note with it: T. gondii ME49Luc in HeLa, 72 h, active compounds read low, concentration not given here.
Turning to `CON=C1C[C@]2(C[C@@H]3C[C@@H](C/C=C(\C)C[C@@H](C)/C=C/C=C4\CO[C@@H]5[C@H](O)C(C)=C[C@@H](C(=O)O3)[C@]45O)O2)O[C@H](/C(C)=C/C(C)C)[C@H]1C`, the activity change, negative = inhibition was -67.7% (inactive). Then `C[C@H](NC(=O)[C@@H](O)c1cc(F)cc(F)c1)C(=O)N[C@@H]1C(=O)N(C)c2ccccc2-c2ccccc21`, with 26.6% (inactive); and `O=C(NCCN1CCOCC1)c1ccc(Cl)cc1`, with -0.363% (inactive); and `COc1ccc(Nc2ncnc3ccc(OC)cc23)cc1`, with 3.66% (inactive) and 3.52% (inactive). As to `COCCn1c2c([n+](Cc3cnccn3)c1C)C(=O)c1ccccc1C2=O`, the activity change, negative = inhibition is -83.1% (active) and -81.3% (active).

In the case of `COc1cc(N2CCC(N)CC2)ccc1Nc1ncc(Cl)c(-c2c[nH]c3ccccc23)n1`, the activity change, negative = inhibition was -81% (active).

On to `Nc1nonc1C(=Nc1ccc(F)c(Cl)c1)NO`, for which the activity change, negative = inhibition was 17% (inactive). Then `CC(=O)O[C@@H]1CC2C(C)(C)C(=O)CC[C@]2(C)C2CC[C@@]3(C)[C@H](c4ccoc4)OC(=O)C4OC43[C@@]21C` (stereo not given in full), with 21.5% (inactive).

For `CC[C@@H](Nc1c(Nc2cccc(C(=O)N(C)C)c2O)c(=O)c1=O)c1ccc(C)o1`, the activity change, negative = inhibition is -16.5% (inactive). Then `C[C@@H]1C(SC2CN(C3=NCCS3)C2)=C(C(=O)OCOC(=O)C(C)(C)C)N2C(=O)[C@H]([C@@H](C)O)[C@H]12`, with 3.05% (inactive); and `CC1(C)[C@@H](O)CC[C@]2(C)[C@H]3C(=O)C=C4[C@@H]5C[C@@](C)(C(=O)O)CC[C@]5(C)CC[C@@]4(C)[C@]3(C)CC[C@@H]12`, with 6.44% (inactive); and `O=C(O)CCc1nc2ccccc2[nH]1`, with 7.52% (inactive) and 21.6% (inactive). Take `S=c1nc[nH]c2nc[nH]c12`: the activity change, negative = inhibition was -59.8% (inactive).

For the compound `CCN(Cc1cccc(S(=O)(=O)O)c1)c1cccc(C(=C2C=CC(=[N+](CC)Cc3cccc(S(=O)(=O)O)c3)C=C2)c2ccc(O)cc2S(=O)(=O)O)c1`, the activity change, negative = inhibition was -44.9% (inactive). Regarding `COc1c(C)c2c(c(O)c1C/C=C(\C)CCC(=O)O)C(=O)OC2`, the activity change, negative = inhibition was -74.4% (active) and -89.1% (active). `CN1CCN(C2=Nc3cc(F)ccc3Cc3ccccc32)CC1`: the activity change, negative = inhibition was -3.95% (inactive). Then `Cc1cc(C)c2c(c1)[C@@H](N(Cc1cc(C(F)(F)F)cc(C(F)(F)F)c1)c1nnn(C)n1)CCCN2CC1CCC(C(=O)O)CC1` (stereo not given in full), with -80.5% (active).

For the compound `COc1cccc(/C=N/N=C/c2cccc(OC)c2)c1`, the activity change, negative = inhibition is 6.04% (inactive).

As to `COc1c(OC)c2occc2c2oc(=O)ccc12`, the activity change, negative = inhibition was 9.46% (inactive). Then `CCOC(=O)[C@H](CCc1ccccc1)N[C@H](C)C(=O)N1C2CCCCC2C[C@H]1C(=O)O` (stereo not given in full), with 14.3% (inactive) and 13.5% (inactive).
